According to PubChem BioAssay (EPA / NIEHS):
Results filed as inconclusive are left out. Calls of active or inactive are those of the source. Rule for the calls, unless noted: active = hit-call score of the fitted dose curve at least 0.9, where 1 is the maximum; inactive = score below 0.9.

How the values were obtained:
[1] = ATG_NFI_CIS: Attagene CIS-FACTORIAL HepG2 Assay for human Nuclear Factor I (NFI) (AID 2282989); conditions: HepG2 cis-regulatory reporter, NFI response element transcription; actives raise or lower the signal
How it was run: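 Cells: human liver HepG2, transiently transfected with promoter-regulated reporter transcription units. Exposure 24 h. Detection: fluorescent RT-PCR products separated by capillary electrophoresis, normalised to DMSO negative control.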

[2] = target: Myc proto-oncogene protein (Homo sapiens) (UniProt P01106); test: ATG_Myc_CIS: Attagene CIS-FACTORIAL HepG2 Assay for human Myelocytomatosis (Myc) Proto-Oncogene Transcription Factor (AID 2282990); conditions: HepG2, Attagene cis-reporter transcription factor activity; actives raise or lower the signal
How it was run: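 Transiently transfected HepG2 cells bearing cis-promoter reporter units for endogenous transcription factors; 24 h exposure. Reporter mRNA measured by RT-PCR, 6-FAM primer extension, HpaI cut and capillary electrophoresis; bidirectional fit relative to DMSO.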

[3] = ATG_NF_kB_CIS: Attagene CIS-FACTORIAL HepG2 Assay for human Nuclear Factor Kappa B (NF-kB) (AID 2282991); conditions: HepG2 Attagene cis-factorial NF-kB reporter mRNA; actives raise or lower the signal
How it was run: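 Endogenous transcription factor activity in HepG2 was captured via cis-regulated reporter constructs; after 24 h dosing, reporter mRNA was reverse-transcribed, amplified, fluorescently labelled and sized by capillary electrophoresis, with activity fitted bidirectionally relative to DMSO.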

[4] = ATG_NRF2_ARE_CIS: Attagene CIS-FACTORIAL HepG2 Assay for human Nuclear Factor Erythroid 2 Related Factor 2 (NFR2) response to Antioxidant Response Elements (ARE) (AID 2282992); conditions: HepG2 Attagene ARE/NRF2 reporter, transcription factor activity; actives raise or lower the signal;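 for AC50: reporter mRNA level measured by RT-PCR and capillary electrophoresis fluorescence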
How it was run: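 Fluorescence intensity of reporter-specific cDNA fragments, separated by capillary electrophoresis, reflects mRNA induction in transfected HepG2 cells at 24 h. Activity is fitted bidirectionally, DMSO serving as baseline.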

[5] = ATG_Oct_MLP_CIS: Attagene CIS-FACTORIAL HepG2 Assay for human Octamer-Binding Transcription Factor (Oct) (AID 2282993); conditions: HepG2 Attagene cis-factorial Oct reporter, mRNA; actives raise or lower the signal
How it was run: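 HepG2, transient MRTU transfection, cis promoter elements; 24 h dosing; RT-PCR/CE fluorescence read-out of reporter mRNA; fit both directions vs DMSO.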

[6] = target: Cellular tumor antigen p53 (Homo sapiens) (UniProt P04637); test: ATG_p53_CIS: Attagene CIS-FACTORIAL HepG2 Assay for human p53 Transcription Factor (AID 2282994); conditions: HepG2 p53 cis-element reporter, Attagene mRNA; actives raise or lower the signal
How it was run: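 Transiently transfected HepG2 (multiple cis reporter transcription units); exposure 24 h; reporter RNA via RT-PCR, 6-FAM extension, 2 h HpaI digest at 37 C, CE detection; DMSO baseline.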

[7] = BSK_3C_TissueFactor: BioMAP Diversity Plus: 3C Assay for Tissue Factor Biomarker Activity (AID 2282997); conditions: BioMAP 3C HUVEC, tissue factor biomarker readout; actives raise or lower the signal
How it was run: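 After a 24 h chemical exposure of primary human umbilical vein endothelial cells, Tissue Factor levels were quantified by ELISA.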

[8] = BSK_3C_uPAR: BioMAP Diversity Plus: 3C Assay for Urokinase-type plasminogen activator receptor (uPAR) Biomarker Activity (AID 2282998); conditions: BioMAP 3C HUVEC, uPAR biomarker ELISA; actives raise or lower the signal
How it was run: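 A multiplexed primary-cell system built on human umbilical vein endothelium was used, with chemical present for 24 h before reading. Cell-surface uPAR was detected by ELISA; signal change in either direction counted against DMSO.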

[9] = BSK_3C_VCAM1: BioMAP Diversity Plus: 3C Assay for Vascular cell adhesion molecule 1 (VCAM1) Biomarker Activity (AID 2282999); conditions: BioMAP 3C HUVEC, VCAM1 ELISA, cytokine-stimulated; actives raise or lower the signal
How it was run: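 HUVEC primary cells, 24 h compound exposure; VCAM-1 by ELISA; gain/loss of signal fitted bidirectionally vs DMSO baseline.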

[10] = BSK_4H_Eotaxin3: BioMAP Diversity Plus: 4H Assay for Eotaxin 3 Biomarker Activity (AID 2283000); conditions: primary human endothelial cells (HUVEC); actives raise or lower the signal
How it was run: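 Chemicals were added to human umbilical vein endothelium cultures, and Eotaxin-3 was quantified by ELISA at 24 h. Values were derived by bidirectional fitting with DMSO serving as negative control and activity baseline.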

[11] = target: human Peroxisome Proliferator-activated Receptor delta (PPARd), PPARD (gene 5467) (UniProt Q03181); test: ATG_PPARd_TRANS: Attagene TRANS-FACTORIAL HepG2 Assay for human Peroxisome Proliferator-activated Receptor delta (PPARd) (AID 2283002; active = hit-call score of the fitted dose curve at least 0.9, where 1 is the maximum)
How it was run: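 HepG2 cells transiently transfected with GAL4-UAS multiplexed reporter units driven by exogenous chimeric NR-GAL4 proteins; 24 h compound exposure. Reporter mRNA measured by RT-PCR, 6-FAM primer extension, HpaI digestion and capillary electrophoresis; gain of signal fitted relative to DMSO.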

[12] = read-out: Intercellular Adhesion Molecule 1 (ICAM1), ICAM1 (gene 3383); test: BSK_3C_ICAM1: BioMAP Diversity Plus: 3C Assay for Intercellular Adhesion Molecule 1 (ICAM1) Biomarker Activity (AID 2283003); conditions: primary human endothelial cells (HUVEC); actives raise or lower the signal
How it was run: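 ELISA read-out of ICAM-1; HUVEC (primary human), 3C system, 24 h post-dosing; bidirectional fit vs DMSO baseline.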

[13] = BSK_3C_Proliferation: Cell Proliferation Assessment in the BioMAP Diversity Plus: 3C Assay (AID 2283006); conditions: primary human endothelial cells (HUVEC);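 for AC50: potency may reflect either rise or fall in cell number versus DMSO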
How it was run: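 HUVEC, sub-confluent; 48 h chemical exposure; 10% TCA fix, 0.1% SRB stain, A560 total protein. Gain or loss of signal fitted both directions vs DMSO control.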

[14] = target: Peroxisome proliferator-activated receptor gamma (Homo sapiens) (UniProt P37231); test: ATG_PPARg_TRANS: Attagene TRANS-FACTORIAL HepG2 Assay for human Peroxisome Proliferator-activated Receptor-gamma (PPARg) (AID 2283007; active = hit-call score of the fitted dose curve at least 0.9, where 1 is the maximum)
How it was run: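 A TRANS-format multiplexed reporter assay measures activity of an exogenous chimeric NR-Gal4 protein in HepG2 cells. After 24 h of chemical exposure, reporter transcripts are amplified, fluorescently labelled and sized by capillary electrophoresis, with gain of signal scored against DMSO.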

[15] = target: human RAR-related Orphan Receptor beta (RORb), RORB (gene 6096) (UniProt Q92753); test: ATG_RORb_TRANS: Attagene TRANS-FACTORIAL HepG2 Assay for human RAR-related Orphan Receptor beta (RORb) (AID 2283010; active = hit-call score of the fitted dose curve at least 0.9, where 1 is the maximum)
How it was run: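 HepG2, transient MRTU transfection (GAL4-UAS reporters, exogenous NR-Gal4 chimeras); 24 h compound exposure; total RNA → RT-PCR → 6-FAM primer extension → HpaI digest → CE fluorescence. Positive direction vs DMSO baseline.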

[16] = target: Nuclear receptor subfamily 1 group I member 2 (Homo sapiens) (UniProt O75469); test: ATG_PXR_TRANS: Attagene TRANS-FACTORIAL HepG2 Assay for human Pregnane X Receptor (PXR) (AID 2283008; active = hit-call score of the fitted dose curve at least 0.9, where 1 is the maximum)
How it was run: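 Transient HepG2 transfectants carrying multiplexed reporter transcription units; PXR activity read through a Gal4 chimera. 24 h exposure. RT-PCR/CE fluorescence; upward curve fit referenced to DMSO.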

[17] = target: human Retinoic Acid Receptor beta (RARb), RARB (gene 5915) (UniProt P10826); test: ATG_RARb_TRANS: Attagene TRANS-FACTORIAL HepG2 Assay for human Retinoic Acid Receptor beta (AID 2283004; active = hit-call score of the fitted dose curve at least 0.9, where 1 is the maximum)
How it was run: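 Transient transfection of HepG2 with multiple reporter units → chemical dosing, 24 h → total RNA isolation → RT with oligo(dT) → reporter-specific PCR, 6-FAM primer extension, HpaI digest → capillary electrophoresis. Positive direction vs DMSO control.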

[18] = target: Retinoic acid receptor alpha (Homo sapiens) (UniProt P10276); test: ATG_RARa_TRANS: Attagene TRANS-FACTORIAL HepG2 Assay for human Retinoic Acid Receptor alpha (RARa) (AID 2283005; active = hit-call score of the fitted dose curve at least 0.9, where 1 is the maximum)
How it was run: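 HepG2 transiently transfected with multiplex GAL4-UAS reporter units including a human RARa–GAL4 chimera; 24 h compound exposure. Reporter mRNA quantified by RT-PCR, 6-FAM labeling and capillary electrophoresis; gain of signal versus DMSO.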

[19] = target: human Retinoic Acid Receptor gamma (RARg), RARG (gene 5916) (UniProt P13631); test: ATG_RARg_TRANS: Attagene TRANS-FACTORIAL HepG2 Assay for human Retinoic Acid Receptor gamma (RARg) (AID 2283009; active = hit-call score of the fitted dose curve at least 0.9, where 1 is the maximum)
How it was run: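 Readout: reporter transcript levels via RT-PCR, 6-FAM primer-extension labelling, HpaI digestion and capillary electrophoresis. Cells: HepG2 carrying transfected RARg-GAL4 chimera plus UAS reporter set. Dosing 24 h; DMSO negative control.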

Measured: AC50

Myc proto-oncogene protein (Homo sapiens), sequence (P01106 whole entry, looked up): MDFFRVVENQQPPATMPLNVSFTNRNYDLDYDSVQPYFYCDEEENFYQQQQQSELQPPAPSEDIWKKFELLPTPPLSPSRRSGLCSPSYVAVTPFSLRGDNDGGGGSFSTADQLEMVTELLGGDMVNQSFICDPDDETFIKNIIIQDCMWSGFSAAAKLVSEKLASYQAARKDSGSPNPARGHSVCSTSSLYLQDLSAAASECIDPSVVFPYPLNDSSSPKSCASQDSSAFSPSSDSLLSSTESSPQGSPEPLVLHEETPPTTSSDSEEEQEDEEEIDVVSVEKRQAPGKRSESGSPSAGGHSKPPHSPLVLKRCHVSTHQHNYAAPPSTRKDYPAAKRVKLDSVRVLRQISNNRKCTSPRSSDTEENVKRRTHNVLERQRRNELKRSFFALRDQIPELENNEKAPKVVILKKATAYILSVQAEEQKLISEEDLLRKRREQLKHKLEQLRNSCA
human RAR-related Orphan Receptor beta (RORb), RORB (gene 6096), sequence (Q92753 whole entry, looked up, the tested form may be a part): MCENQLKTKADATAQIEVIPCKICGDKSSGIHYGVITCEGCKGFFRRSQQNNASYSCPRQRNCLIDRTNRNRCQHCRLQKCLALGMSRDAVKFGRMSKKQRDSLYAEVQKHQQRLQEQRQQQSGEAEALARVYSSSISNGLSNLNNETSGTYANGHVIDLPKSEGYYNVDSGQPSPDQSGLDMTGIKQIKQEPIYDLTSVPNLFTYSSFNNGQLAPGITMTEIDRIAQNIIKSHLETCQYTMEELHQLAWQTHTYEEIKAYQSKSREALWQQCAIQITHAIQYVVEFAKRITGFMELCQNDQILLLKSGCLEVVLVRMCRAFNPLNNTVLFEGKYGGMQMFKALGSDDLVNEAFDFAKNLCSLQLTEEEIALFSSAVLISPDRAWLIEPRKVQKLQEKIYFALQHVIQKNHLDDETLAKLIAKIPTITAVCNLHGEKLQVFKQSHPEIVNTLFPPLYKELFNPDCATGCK
Retinoic acid receptor alpha (Homo sapiens), sequence (P10276 whole entry, looked up, the tested form may be a part): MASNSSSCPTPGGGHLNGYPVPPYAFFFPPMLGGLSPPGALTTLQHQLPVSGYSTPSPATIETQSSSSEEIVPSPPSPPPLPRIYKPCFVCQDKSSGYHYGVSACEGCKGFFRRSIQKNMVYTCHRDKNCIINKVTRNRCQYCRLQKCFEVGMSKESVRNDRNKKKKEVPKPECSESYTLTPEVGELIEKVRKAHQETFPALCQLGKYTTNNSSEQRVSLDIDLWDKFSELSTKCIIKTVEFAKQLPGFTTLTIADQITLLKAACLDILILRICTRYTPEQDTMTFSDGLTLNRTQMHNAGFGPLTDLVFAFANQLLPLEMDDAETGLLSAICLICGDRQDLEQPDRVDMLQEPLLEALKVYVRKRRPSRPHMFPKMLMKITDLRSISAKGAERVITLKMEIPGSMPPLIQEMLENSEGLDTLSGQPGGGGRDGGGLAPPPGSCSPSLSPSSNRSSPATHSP
Cellular tumor antigen p53 (Homo sapiens), sequence (P04637 whole entry, looked up): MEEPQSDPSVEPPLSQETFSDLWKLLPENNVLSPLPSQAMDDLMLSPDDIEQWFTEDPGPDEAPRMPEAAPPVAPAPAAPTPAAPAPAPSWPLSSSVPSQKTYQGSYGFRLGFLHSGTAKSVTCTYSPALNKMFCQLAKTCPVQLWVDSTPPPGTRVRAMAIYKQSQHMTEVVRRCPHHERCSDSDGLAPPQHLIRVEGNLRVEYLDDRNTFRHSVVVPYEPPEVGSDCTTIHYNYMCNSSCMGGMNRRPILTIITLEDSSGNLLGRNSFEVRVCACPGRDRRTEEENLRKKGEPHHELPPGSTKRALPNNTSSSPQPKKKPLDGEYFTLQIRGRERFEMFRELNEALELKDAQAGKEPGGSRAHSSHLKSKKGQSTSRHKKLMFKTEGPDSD
human Peroxisome Proliferator-activated Receptor delta (PPARd), PPARD (gene 5467), sequence (Q03181 whole entry, looked up, the tested form may be a part): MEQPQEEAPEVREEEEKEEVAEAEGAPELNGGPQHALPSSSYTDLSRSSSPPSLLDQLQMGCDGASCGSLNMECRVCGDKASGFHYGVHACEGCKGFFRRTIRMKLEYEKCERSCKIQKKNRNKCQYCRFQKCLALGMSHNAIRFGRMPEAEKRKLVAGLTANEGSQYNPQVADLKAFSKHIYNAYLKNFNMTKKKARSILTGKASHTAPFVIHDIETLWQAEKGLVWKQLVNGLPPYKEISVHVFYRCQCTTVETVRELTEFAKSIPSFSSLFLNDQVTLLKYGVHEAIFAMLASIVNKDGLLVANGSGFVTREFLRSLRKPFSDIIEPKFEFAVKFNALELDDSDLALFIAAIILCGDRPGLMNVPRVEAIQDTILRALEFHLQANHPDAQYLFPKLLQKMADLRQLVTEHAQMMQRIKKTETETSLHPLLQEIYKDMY
human Retinoic Acid Receptor beta (RARb), RARB (gene 5915), sequence (P10826 whole entry, looked up): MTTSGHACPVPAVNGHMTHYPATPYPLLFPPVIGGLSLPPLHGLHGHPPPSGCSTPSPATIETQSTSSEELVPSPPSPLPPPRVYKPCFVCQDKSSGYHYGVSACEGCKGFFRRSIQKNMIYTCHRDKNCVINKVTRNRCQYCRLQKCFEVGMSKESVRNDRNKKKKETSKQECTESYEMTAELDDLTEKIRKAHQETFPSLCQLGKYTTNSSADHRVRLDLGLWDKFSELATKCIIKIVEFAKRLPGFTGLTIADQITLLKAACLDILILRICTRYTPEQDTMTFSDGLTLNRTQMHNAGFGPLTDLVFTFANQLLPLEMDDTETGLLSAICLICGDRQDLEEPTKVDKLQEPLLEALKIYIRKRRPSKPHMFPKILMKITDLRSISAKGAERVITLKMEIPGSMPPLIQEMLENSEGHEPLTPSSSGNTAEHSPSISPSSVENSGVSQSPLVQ
Nuclear receptor subfamily 1 group I member 2 (Homo sapiens), sequence (O75469 whole entry, looked up, the tested form may be a part): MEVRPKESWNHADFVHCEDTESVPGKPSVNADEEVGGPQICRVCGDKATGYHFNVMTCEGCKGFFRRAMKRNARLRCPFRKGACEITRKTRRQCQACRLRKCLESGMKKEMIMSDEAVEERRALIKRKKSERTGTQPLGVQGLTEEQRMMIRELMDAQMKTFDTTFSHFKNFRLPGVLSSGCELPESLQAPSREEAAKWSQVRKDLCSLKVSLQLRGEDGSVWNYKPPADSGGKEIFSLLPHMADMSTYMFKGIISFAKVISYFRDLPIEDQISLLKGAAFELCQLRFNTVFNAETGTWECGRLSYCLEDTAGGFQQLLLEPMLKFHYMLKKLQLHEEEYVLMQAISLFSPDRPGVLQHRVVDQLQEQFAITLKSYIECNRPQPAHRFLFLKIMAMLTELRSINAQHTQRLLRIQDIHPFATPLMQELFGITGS
Peroxisome proliferator-activated receptor gamma (Homo sapiens), sequence (P37231 whole entry, looked up, the tested form may be a part): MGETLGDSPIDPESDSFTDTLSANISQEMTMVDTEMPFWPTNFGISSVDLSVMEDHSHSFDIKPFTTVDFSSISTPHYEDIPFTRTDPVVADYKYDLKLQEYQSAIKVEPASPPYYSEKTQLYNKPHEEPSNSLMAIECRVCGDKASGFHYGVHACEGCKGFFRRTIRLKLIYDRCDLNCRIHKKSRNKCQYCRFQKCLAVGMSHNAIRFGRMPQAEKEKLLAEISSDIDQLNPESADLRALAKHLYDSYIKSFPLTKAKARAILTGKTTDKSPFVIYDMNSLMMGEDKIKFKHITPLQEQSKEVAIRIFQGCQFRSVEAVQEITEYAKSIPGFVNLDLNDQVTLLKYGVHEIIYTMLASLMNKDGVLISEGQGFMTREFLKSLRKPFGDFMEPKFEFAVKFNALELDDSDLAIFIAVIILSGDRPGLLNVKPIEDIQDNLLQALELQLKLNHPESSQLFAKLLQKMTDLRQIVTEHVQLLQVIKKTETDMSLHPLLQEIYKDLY
human Retinoic Acid Receptor gamma (RARg), RARG (gene 5916), sequence (P13631 whole entry, looked up, the tested form may be a part): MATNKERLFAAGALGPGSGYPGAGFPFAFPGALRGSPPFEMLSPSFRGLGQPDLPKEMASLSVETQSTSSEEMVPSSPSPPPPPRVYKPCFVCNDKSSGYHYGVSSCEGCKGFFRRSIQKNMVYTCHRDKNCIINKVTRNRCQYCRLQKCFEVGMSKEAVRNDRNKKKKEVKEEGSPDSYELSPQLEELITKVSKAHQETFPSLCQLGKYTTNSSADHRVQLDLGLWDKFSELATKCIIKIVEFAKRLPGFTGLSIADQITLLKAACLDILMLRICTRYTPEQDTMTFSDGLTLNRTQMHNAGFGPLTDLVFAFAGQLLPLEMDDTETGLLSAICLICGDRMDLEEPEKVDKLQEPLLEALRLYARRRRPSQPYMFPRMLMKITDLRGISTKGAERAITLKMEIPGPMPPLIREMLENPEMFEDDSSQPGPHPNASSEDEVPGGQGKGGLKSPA

CCCCOC(=O)c1ccccc1C(=O)O
not listed: [16] | [17] | [18] | [19]
inactive: all other assays above

CNC(=O)Oc1cccc2c1OC(C)(C)O2
active: [1] 50 µM | [4] 37 µM | [5] 38.5 µM | [6] 6.08 µM | [9] 28.5 µM | [10] 20 µM
not listed: [17] | [18] | [19]
inactive: all other assays above

CCC(=NOC/C=C/Cl)C1=C(O)CC(C2CCOCC2)CC1=O (centres undefined)
not listed: [17] | [18] | [19]
inactive: all other assays above

CN(C)C(=O)Nc1cccc(C(F)(F)F)c1
not listed: [11] | [15] | [19]
inactive: all other assays above

CCCSP(=O)(OCC)Oc1ccc(Br)cc1Cl (centres undefined)
active: [4] 2.73 µM | [5] 2.03 µM | [13] 27.4 µM
not listed: [11]
inactive: all other assays above

CNc1cnn(-c2cccc(C(F)(F)F)c2)c(=O)c1Cl
active: [4] 17.1 µM | [5] 13.7 µM
not listed: [15]
inactive: all other assays above

CC(COc1ccc(Oc2ccccc2)cc1)Oc1ccccn1 (centres undefined)
active: [3] 13.8 µM | [4] 7.23 µM | [5] 13 µM | [8] 23.6 µM | [14] 14.5 µM
not listed: [15] | [17] | [18] | [19]
inactive: all other assays above
